Records with an inconclusive call do not appear. Entries that show only a call come without a potency. Values without a mark were called inactive. The source made the active and inactive calls. Calls come from the whole dose curve; as a rule, active = well fitted curve in the direction sought with a large enough effect; inconclusive = small, poorly fitted or top-dose-only effect, or another doubt; inactive = no such curve, though single readings can be large; an effect the other way counts as inactive or inconclusive.
Legend:
[1] = Identifying Small Molecule Inhibitors of Pancreatic Cancer Stem Cells (SN12C, Adherent) (AID 1259358);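 note: cell survival measured after 48 h of compound exposure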; note: potency is the fitted concentration of half-maximal effect
Summary of the method: (§1)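 Adherent (2D) versus sphere (3D) formats; spheres generated 14 d in SCM beforehand. Compound transferred by pin tool after 4 h, 48 h incubation, CellTiter-Glo endpoint.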

[2] = Identifying Small Molecule Inhibitors of Pancreatic Cancer Stem Cells (A278, Adherent) (AID 1259361);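 note: viability read after 48 h compound exposure; nearly all actives have a fitted effect of over 35% in size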
Summary of the method: as §1

[3] = P-glycoprotein substrates identified in KB-3-1 adenocarcinoma cell line, qHTS therapeutic library screen (AID 1346986); note: nearly all actives have a fitted effect of over 60% in size
Summary of the method: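 Viability read by CellTiter-Glo after 72 h compound exposure in dose-response of KB-3-1 and KB-8-5-11 (P-gp-high) cells. Hits needed AC50 < 10 uM, >50% maximum response and curve class -1.1 to -2.4. Cherry-picks retested ± tariquidar, including pcDNA/MDR-19 HEK-293 pair.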

[4] = Identifying Small Molecule Inhibitors of Pancreatic Cancer Stem Cells (SN12C, Spheroid) (AID 1259360); details: Potency: SN12C spheroid viability; note: potency is the fitted concentration of half-maximal effect
Summary of the method: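 Endpoint: ATP-based luminescence, 48 h drug exposure. Bortezomib at 9.2 uM final as full-kill control; DMSO vehicle as negative control; activity normalized between vehicle and cell-free wells.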

Compound: COc1c(Cl)cc2c([nH]c3cnccc32)c1NC(=O)c1cccnc1C
- Potency [1]: inactive
- IC50 (viability decrease) [2]: inactive
- Potency [3]: inactive

Compound: CC1(C)Cc2c(-c3ccccc3)c(-c3ccc(Cl)cc3)c(CC(=O)O)n2C1
- Potency [4]: inactive

Compound: CN(C(=O)c1ccc(F)cc1C(F)(F)F)C1CCN(c2nnc(-c3ccnn3C)c3ccccc23)CC1
- Potency [1]: inactive
- Potency [4]: inactive

Compound: CCN(CC)CCCC(C)Nc1nc(C)cc(Nc2ccc3nc(C)cc(N)c3c2)n1 (centres undefined)
- Potency [4]: inactive
- IC50 (viability decrease) [2]: inactive
- Potency [3]: inactive

Compound: CCN(CCCO)CCCOc1ccc2c(Nc3cc(CC(=O)Nc4cccc(F)c4)[nH]n3)ncnc2c1
- Potency [4]: inactive

Compound: C[C@]12CC[C@H](O)CC1=CC[C@@H]1[C@H]2CC[C@]2(C)C(c3cccnc3)=CC[C@H]12
- Potency [4]: inactive
- IC50 (viability decrease) [2]: inactive

Compound: CC[C@@H](C)[C@H](NC(=O)[C@H](CC1CCCCC1)NC(=O)c1ccno1)C(=O)N1CCC2(CCc3ccccc32)CC1
- Potency [1]: inactive
- Potency [4]: 11.8 µM (active)

Compound: C[C@@H]1CN(Cc2ccc(F)cc2)[C@@H](C)CN1C(=O)c1cc2c(C(=O)C(=O)N(C)C)cn(C)c2cc1Cl
- Potency [4]: 16.6 µM (active)
- IC50 (viability decrease) [2]: 20.9 µM (active)

Compound: Cc1ccc2c(c1)C(=O)[C@@]1(O)CCN(c3ccccc3)C1=N2
- Potency [4]: inactive
- IC50 (viability decrease) [2]: inactive

Compound: CN([C@@H](Cc1ccc(OS(=O)(=O)c2cccc3cnccc23)cc1)C(=O)N1CCN(c2ccccc2)CC1)S(=O)(=O)c1cccc2cnccc12
- Potency [1]: inactive
- Potency [4]: inactive
- IC50 (viability decrease) [2]: inactive
- activity change, negative = cytotoxicity [3]: -0.309% [at 5.11 µM]

Compound: Cc1ccnc(NS(=O)(=O)c2ccc(NC(=O)Nc3ccc(S(=O)(=O)Nc4nccc(C)n4)cc3)cc2)n1
- Potency [4]: 18.7 µM (active)
- Potency [3]: inactive

Compound: Cc1cnc(Nc2ccc(OCCN3CCCC3)cc2)nc1Nc1cccc(S(=O)(=O)NC(C)(C)C)c1
- Potency [1]: inactive
- Potency [4]: inactive
- IC50 (viability decrease) [2]: inactive

Compound: COCC(=O)NCC=Cc1ccc2ncnc(Nc3ccc(Oc4ccc(C)nc4)c(C)c3)c2c1
- IC50 (viability decrease) [2]: 20.9 µM (active)

Compound: Cc1cc(C=c2sc3nc4ccccc4n3c2=O)c(C)n1-c1ccccc1
- Potency [1]: inactive
- Potency [4]: inactive
- IC50 (viability decrease) [2]: inactive

Compound: C/C(=C\C(=O)Nc1ccccc1C(=O)O)c1ccc2ccccc2c1
- Potency [4]: inactive

Compound: CCCn1c(=O)c2[nH]c(C34CC5CC3C[C@@H](C5)C4)nc2n(CCC)c1=O
- Potency [1]: inactive
- Potency [4]: inactive

Compound: CC(C)(N)C(=O)N[C@H](COCc1ccccc1)C(=O)N1CCC2(CC1)CN(S(C)(=O)=O)c1ccccc12
- Potency [4]: inactive

Compound: Cc1cc(-c2ccc(CC(=O)Nc3ccc(-c4cccnc4)cc3)cc2)ccn1
- Potency [1]: inactive
- Potency [4]: inactive
- IC50 (viability decrease) [2]: 18.7 µM (active)

Compound: NC(=O)C1CCCc2c1[nH]c1ccc(Cl)cc21 (centres undefined)
- Potency [1]: inactive
- Potency [4]: inactive

Compound: O=C(OCC#CCSc1nnc(-c2ccc3ccccc3c2)o1)c1cc2ccccc2s1
- Potency [4]: inactive

Compound: Cc1cc(-c2nnc3n2CCCCC3)c(C)n1-c1ccc(F)cc1
- Potency [4]: inactive

Compound: Cc1ccc(NC(=O)c2cccc(C(C)(C)C#N)c2)cc1Nc1ccc2ncn(C)c(=O)c2c1
- Potency [1]: 7.43 µM (active)

Compound: CNC(=O)c1ccc(C)c(-n2c(C)cc(OCc3ccc(F)cc3F)c(Br)c2=O)c1
- Potency [4]: 4.69 µM (active)

Source: PubChem BioAssay (NCATS)
